In the supplement of paper PMC13380429:

What follows are molecules tested on Vero E6 infected with SARS-CoV-2 (assay: SARS-CoV-2 infection rate relative to infected DMSO; higher = more infection, active = 60 or less). Conditions: 24 h.
For `CC(C)NCC(O)COc1ccc(COCCOC(C)C)cc1` (stereo not drawn) [bisoprolol] (10 µM), the SARS-CoV-2 infection rate was 106% (inactive).
`COc1ccc(-c2cc(C(F)F)nn2-c2ccc(S(N)(=O)=O)cc2)cc1F` [deracoxib] (10 µM) was tested, and the SARS-CoV-2 infection rate was 112% (inactive).
With `NCC(O)c1ccc(O)cc1` (stereo not drawn) [octopamine] (10 µM) the SARS-CoV-2 infection rate was 114% (inactive).
For `COc1cc(/C=C2\CCC/C(=C\c3ccc(O)c(OC)c3)C2=O)ccc1O` [cyclovalone] (10 µM), the SARS-CoV-2 infection rate was 93% (inactive).
`Oc1c(Cl)cc(Cl)cc1Sc1cc(Cl)cc(Cl)c1O` [bithionol] (10 µM) was tested, and the SARS-CoV-2 infection rate was 106% (inactive).
With `C[N+](C)(C)CCOP(=O)(O)OC[C@H](O)CO` [choline-alfoscerate] (10 µM) the SARS-CoV-2 infection rate was 114% (inactive).
`CC(C)NC(=N)NC(=N)Nc1ccc(Cl)cc1` [proguanil] (10 µM) was tested, and the SARS-CoV-2 infection rate was 112% (inactive).
For `Nc1cccc2c1C(=O)N(C1CCC(=O)NC1=O)C2=O` (stereo not drawn) [pomalidomide] (10 µM), the SARS-CoV-2 infection rate was 108% (inactive).
